# Laboratory results taken from the supplement of paper PMC8699584.
# Where “and” joins values, the source holds several entries; their conditions need not be identical. Equal entries are not always repeated. Structures can show the parent of a compound that is named as a salt. ± gives the standard deviation of the averaged measurements.
# Assays:
# Molm13 = assay: cell viability relative to DMSO control (bortezomib = 0%); higher = less growth inhibition; conditions: 10 nM; 72 h
# How it was run: (§1)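 Cell viability was assessed by CellTiter-Glo luminescence. Acute myeloid leukemia cells were seeded at 1000 cells per well in 50 µL on a 384-well library of 679 compounds at a single 10 nM dose for 72 h. Per-plate linear regression set DMSO-treated cells at 100% and positive-control-treated cells at 0%.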
# Mv4-11 = assay: as above; conditions: 10 nM; 72 h
# How it was run: as §1
Compound,cell viability (Molm13),cell viability (Mv4-11)
CCOc1cc2ncc(C#N)c(Nc3ccc(F)c(Cl)c3)c2cc1NC(=O)/C=C/CN(C)C [Pelitinib (EKB-569)],104 ± 12%,104 ± 3.4%
COc1ccc2c3n(c(=NC(=O)c4cccnc4)nc2c1OC)CCN3,88.7 ± 7%,102 ± 2.9%
"CCCS(=O)(=O)Nc1ccc(F)c(C(=O)c2c[nH]c3ncc(-c4ccc(Cl)cc4)cc23)c1F [Vemurafenib (PLX4032, RG7204)]",101 ± 7%,105 ± 1.1%
Fc1ccc2[nH]ccc2c1-c1nc(N2CCOCC2)c2sc(CN3CCN(CC4CC4)CC3)cc2n1,111 ± 13%,119 ± 7.6%
Cc1cnc(Nc2ccc(OCCN3CCCC3)cc2)nc1Nc1cccc(S(=O)(=O)NC(C)(C)C)c1,86.3 ± 1.3%,92.97 ± 0.82%
Cn1cnc2c(F)c(Nc3ccc(Br)cc3Cl)c(C(=O)NOCCO)cc21 [Selumetinib (AZD6244)],106 ± 18%,106 ± 3.2%
C=CC(=O)Nc1cccc(C)c1Nc1ncc2cc(-c3c(Cl)c(OC)cc(OC)c3Cl)ccc2n1,112 ± 22%,112 ± 1.2%
"C=CC(=O)Nc1cccc(Nc2nc(Nc3ccc(N4CCN(C(C)=O)CC4)cc3OC)ncc2C(F)(F)F)c1 [Rociletinib (CO-1686, AVL-301)]",108 ± 10%,110 ± 1.6%
CCCS(=O)(=O)Nc1ccc(F)c(C(=O)c2c[nH]c3ncc(Cl)cc23)c1F,104 ± 8.2%,135 ± 12%
CC1(C)CC(=O)C2=C(C1)NC(=S)NC2c1cccc(O)c1 (centres undefined) [Dimethylenastron],91 ± 2.6%,109 ± 4.5%
O=C1NC(=O)C(=Cc2ccc(-c3ccc(F)cc3)o2)S1 (stereo in doubt),106 ± 12%,108 ± 13%
CCCN(CCC)C(=O)C(CCC(=O)O)NC(=O)c1ccccc1 (centres undefined) [Proglumide],100 ± 3%,106 ± 24%
CC(C)NCC(O)c1ccc(O)c(O)c1 (centres undefined) [Isoprenaline hydrochloride],114 ± 3.4%,101 ± 17%
COc1cc2c(Oc3ccc(NC(=O)C4(C(=O)Nc5ccc(F)cc5)CC4)cc3F)ccnc2cc1OCCCN1CCOCC1,14.3 ± 2.5%,15.8 ± 33%
Nc1n[nH]c(N)c1N=Nc1ccc(O)cc1,117 ± 6.2%,110 ± 14%
O=c1c(O)c(-c2cc(O)c(O)c(O)c2)oc2cc(O)cc(O)c12 [Myricetin],106 ± 20%,114 ± 17%

Compound,cell viability (Molm13),cell viability (Mv4-11)
CC(C)(C)n1nc(Cc2cccc3ccccc23)c2c(N)ncnc21,106 ± 29%,106 ± 3%
O=C(c1ccc(/C=C/c2n[nH]c3ccccc23)cc1)N1CCNCC1,104 ± 4.2%,92.9 ± 17%
"COC1=CC(=O)c2ccccc2C1=O [2-Methoxy-1,4-naphthoquinone]",94.66 ± 0.11%,98.6 ± 9.1%
"Cn1c(=O)n(-c2ccc(C(C)(C)C#N)cc2)c2c3cc(-c4cnc5ccccc5c4)ccc3ncc21 [BEZ235 (NVP-BEZ235, Dactolisib)]",113 ± 7.9%,102 ± 6.4%
CCN(CC)CCCCNc1ncc2cc(-c3cc(OC)cc(OC)c3)c(NC(=O)NC(C)(C)C)nc2n1,114% and 117%,113% and 119%
Cc1ccc(NC(=O)c2cccc(N(C)C)c2)cc1NC(=O)c1ccc(O)cc1,94.6 ± 6%,103 ± 5.7%
O=C1c2ccccc2C(=O)C1c1ccccc1 [Phenylindione],95.7 ± 6.6%,114 ± 1.8%
NC[C@@](O)(c1ccc(Cl)cc1)c1ccc(-c2cn[nH]c2)cc1,108 ± 8.3%,123 ± 20%
O=C1NC(=O)/C(=C\c2ccc3nccnc3c2)S1,116 ± 13%,104 ± 13%
O=C(Nc1ccc(-c2ccnc(Nc3ccc(N4CCOCC4)cc3)n2)cc1)C1CCCN1 (centres undefined),107 ± 16%,95.7 ± 4.2%
O=c1c(-c2ccc(O)cc2)coc2cc(O)cc(O)c12 [Genistein],104 ± 4.5%,122 ± 24%
CC(CCc1ccccn1)(CCc1ccccn1)C(=O)c1ccccc1,112 ± 14%,109 ± 12%
Nc1nc(OCC2CCCCC2)c2[nH]cnc2n1,90.5 ± 11%,105.62 ± 0.08%
C=CCc1ccc(O)c(-c2ccc(O)c(CC=C)c2)c1 [Honokiol],105 ± 5.5%,112 ± 14%
COc1c(C)c(C(=O)c2ccc(N)c(C(=O)O)c2)n2ccccc12,107 ± 23%,114 ± 7.3%
Cc1cc(Nc2nc(N[C@@H](C)c3ccc(F)cc3)c(C#N)cc2F)n[nH]1,123 ± 7.3%,99.4 ± 3.3%
